This is part of a sample that, as a whole, favours compounds with a hit. Of some 83,000 tested, about 20% had one in any assay.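 A percent growth of 40 corresponds to 60% growth inhibition; 0 means no net growth; -100 means all cells died. Active threshold: below 10.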 Active and inactive are the calls of the source.
How the values were obtained:
Assay in all cases: NCI-60 one-dose screen, 48 h (100 = growth as untreated, 0 = no growth, -100 = all killed)
Details in all cases: 10 µM unless noted
NCI-H226 lung = test system: NCI-H226 lung
NCI-H322M lung = test system: NCI-H322M lung
HOP-62 NSCLC = test system: HOP-62 NSCLC
NCI-H460 lung = test system: NCI-H460 lung
HOP-92 NSCLC = test system: HOP-92 NSCLC
NCI-H522 lung = test system: NCI-H522 lung
A549/ATCC NSCLC = test system: A549/ATCC NSCLC
786-0 renal = test system: 786-0 renal
COLO 205 colon = test system: COLO 205 colon

Measured: growth

O=S(=O)(NCCNc1nccc(-c2c(-c3cccc(O)c3)nc3occn23)n1)c1ccc(Br)cc1
inactive: NCI-H226 lung 37.1% | NCI-H322M lung 42.3% | HOP-62 NSCLC 45.2% | NCI-H460 lung 31.2% | HOP-92 NSCLC 33.2% | NCI-H522 lung 24.5% | A549/ATCC NSCLC 20.9% | 786-0 renal 45.8% | COLO 205 colon 18.4%

COc1ccc(/C=C/C(=O)c2cc(OC)c(OC)c(OC)c2)cc1OCC(=O)Nc1nc2ccc(OC(F)(F)F)cc2s1
inactive: NCI-H226 lung 40.6% | HOP-92 NSCLC 54.9% | A549/ATCC NSCLC 14.7% | 786-0 renal 58.9% | COLO 205 colon 77%
active: NCI-H322M lung 4.88% | HOP-62 NSCLC -53.3% | NCI-H460 lung -22.9% | NCI-H522 lung -35.5%

C[n+]1ccc(CCc2c[nH]c3ccccc23)cc1
inactive: NCI-H226 lung 109% | NCI-H322M lung 93.4% | HOP-62 NSCLC 69.3% | NCI-H460 lung 107% | HOP-92 NSCLC 93.9% | NCI-H522 lung 81.4% | A549/ATCC NSCLC 66.2% | 786-0 renal 100% | COLO 205 colon 96.8%

Cc1ccc2nc(-c3ccc(C(=O)NNC(=S)Nc4ccccc4)cc3)[nH]c2c1
inactive: NCI-H226 lung 92.7% | NCI-H322M lung 99.7% | HOP-62 NSCLC 95.3% | NCI-H460 lung 94.4% | HOP-92 NSCLC 99.8% | A549/ATCC NSCLC 101% | 786-0 renal 94.8% | COLO 205 colon 119%

CSc1nn2c(-c3ccc4ccccc4c3)ccnc2c1C#N
active: NCI-H460 lung -29.6% | A549/ATCC NSCLC 5.43%
inactive: NCI-H226 lung 24.9% | NCI-H322M lung 56.2% | HOP-62 NSCLC 18.6% | HOP-92 NSCLC 33.8% | 786-0 renal 22.2% | COLO 205 colon 17%

C=C(CNCCO)[C@@H]1CC[C@]2(CO)CC[C@]3(C)[C@H](CC[C@@H]4[C@@]5(C)CCC(N)C(C)(C)[C@@H]5CC[C@]43C)[C@@H]12 (stereo not given in full)
active: NCI-H460 lung -26.8% | NCI-H522 lung 0.745% | COLO 205 colon -74.7%
inactive: NCI-H226 lung 88% | NCI-H322M lung 80.2% | HOP-62 NSCLC 71.4% | HOP-92 NSCLC 54.5% | A549/ATCC NSCLC 36.2% | 786-0 renal 11%

Cc1nc2ccccc2c(/C=C/c2ccccc2)c1C(=O)/C=C/c1ccccc1
active: HOP-62 NSCLC 6.52% | NCI-H460 lung -20.8%
inactive: NCI-H226 lung 65.1% | NCI-H322M lung 43.8% | HOP-92 NSCLC 79.6% | NCI-H522 lung 15.9% | A549/ATCC NSCLC 23.2% | 786-0 renal 31.5% | COLO 205 colon 15.7%

CCN1CCN(CC(=O)Nc2ccc(-c3cn4c(n3)sc3cc(Oc5ccnc(C(=O)NC)c5)ccc34)cc2)CC1
inactive: NCI-H226 lung 105% | NCI-H322M lung 75.9% | HOP-62 NSCLC 66.1% | NCI-H460 lung 48.7% | HOP-92 NSCLC 54.6% | NCI-H522 lung 83.7% | A549/ATCC NSCLC 78.2% | 786-0 renal 75.3% | COLO 205 colon 51.8%

CS(=O)(=O)c1ccc(NC(=O)c2ccccc2)nc1
inactive: NCI-H226 lung 103% | NCI-H322M lung 111% | HOP-62 NSCLC 95.6% | NCI-H460 lung 105% | HOP-92 NSCLC 106% | NCI-H522 lung 68.9% | A549/ATCC NSCLC 96.3% | 786-0 renal 99.1% | COLO 205 colon 128%

CCOC(=O)c1cc(C(=O)c2cc(OC)c(OC)c(OC)c2)n2ccccc12
inactive: NCI-H226 lung 34.5% | NCI-H322M lung 49.7% | HOP-62 NSCLC 28.3% | NCI-H460 lung 14.2% | HOP-92 NSCLC 54.1% | NCI-H522 lung 26% | A549/ATCC NSCLC 25.7% | 786-0 renal 35.5%
active: COLO 205 colon -31.8%

COc1ccc(-c2cc(-c3ccccc3)nc(N3CCN(CCNc4ccnc5cc(Cl)ccc45)CC3)n2)cc1
inactive: NCI-H226 lung 67.5% | NCI-H322M lung 88% | HOP-62 NSCLC 94.8%
active: NCI-H460 lung -68.6% | HOP-92 NSCLC -34.3% | NCI-H522 lung 2.04% | A549/ATCC NSCLC -16% | 786-0 renal -94.6% | COLO 205 colon -69.1%

Cc1cccc(-c2nc(Nc3ccc4ncsc4c3)c3ccccc3n2)n1
inactive: NCI-H226 lung 84.9% | NCI-H322M lung 93.5% | HOP-62 NSCLC 80.2% | NCI-H460 lung 36.1% | HOP-92 NSCLC 110% | NCI-H522 lung 56% | A549/ATCC NSCLC 34.5% | 786-0 renal 87.7% | COLO 205 colon 12.8%

N=c1c(S(=O)(=O)c2ccccc2)cc2c(=O)n3ccccc3nc2n1CC1CCCO1 (stereo not given)
inactive: NCI-H226 lung 103% | NCI-H322M lung 96.4% | HOP-62 NSCLC 95% | NCI-H460 lung 105% | HOP-92 NSCLC 94.5% | NCI-H522 lung 100% | A549/ATCC NSCLC 111% | 786-0 renal 103% | COLO 205 colon 113%

Cc1cccc2c1C[C@@]1(C2=O)C(c2ccc(C(C)(C)C)cc2)=NOS1=O (stereo not given in full)
inactive: NCI-H226 lung 80.7% | NCI-H322M lung 92.2% | HOP-62 NSCLC 90% | NCI-H460 lung 92.2% | HOP-92 NSCLC 74.3% | NCI-H522 lung 90.8% | A549/ATCC NSCLC 90.3% | 786-0 renal 99.7% | COLO 205 colon 105%

Cc1[nH]c(C2CC(c3ccc(C(F)(F)F)c(F)c3)=NN2c2ccccc2)c(C)c1C(=O)NCC(F)(F)F (stereo not given)
inactive: NCI-H226 lung 77.2% | NCI-H322M lung 88% | HOP-62 NSCLC 91.4% | NCI-H460 lung 94.2% | HOP-92 NSCLC 113% | NCI-H522 lung 89.5% | A549/ATCC NSCLC 84.8% | 786-0 renal 90.7% | COLO 205 colon 93.7%

CC(=O)O[C@H]1C[C@@H]2C(C)(C)C(=O)CC[C@@]2(C)c2ccc(C(C)C)cc21
inactive: NCI-H226 lung 101% | NCI-H322M lung 109% | HOP-62 NSCLC 109% | NCI-H460 lung 107% | HOP-92 NSCLC 96.5% | NCI-H522 lung 98.3% | A549/ATCC NSCLC 107% | 786-0 renal 93.9% | COLO 205 colon 115%

C=C(c1ccc(OC)c(/C=C/C(=O)c2ccc3c(c2)OCO3)c1)c1cc(OC)c(OC)c(OC)c1
inactive: NCI-H322M lung 35.1% | HOP-62 NSCLC 36% | HOP-92 NSCLC 12.7% | A549/ATCC NSCLC 27.3% | 786-0 renal 12.6%
active: NCI-H226 lung -40.4% | NCI-H460 lung 0.841% | NCI-H522 lung 5.55% | COLO 205 colon 5.33%

COc1ccc2c(c1)c(-c1nc(-c3c[nH]c4ncccc34)cs1)cn2CCCN1CCOCC1
inactive: NCI-H226 lung 45.4% | NCI-H322M lung 42.1% | HOP-62 NSCLC 28.9% | NCI-H460 lung 25.7% | HOP-92 NSCLC 27.9% | NCI-H522 lung 26.3% | A549/ATCC NSCLC 42%
active: 786-0 renal -24.3% | COLO 205 colon -38.5%

C#CC#CC#CC#CC#CC#CC#CC#CCC1OC[C@H](COC(=O)O[C@@H](C(=O)O[C@H]2C[C@@]3(O)[C@@H](OC(=O)c4ccccc4)[C@@H]4[C@]5(OC(C)=O)CO[C@@H]5C[C@H](O)[C@@]4(C)C(=O)[C@H](OC(C)=O)C(=C2C)C3(C)C)[C@@H](NC(=O)c2ccccc2)c2ccccc2)O1 (stereo not given in full)
inactive: NCI-H226 lung 50.7% | NCI-H322M lung 31.6% | HOP-62 NSCLC 38.5% | NCI-H460 lung 10.3% | HOP-92 NSCLC 67.6% | NCI-H522 lung 42.4% | A549/ATCC NSCLC 32.3% | 786-0 renal 48.8% | COLO 205 colon 23%

O=C(CCCCCCN1CC(=O)N2[C@H](c3ccc(Br)cc3)c3[nH]c4ccccc4c3C[C@@H]2C1=O)NO
inactive: NCI-H226 lung 80.2% | NCI-H322M lung 50.3% | HOP-62 NSCLC 52.2% | NCI-H460 lung 44.7% | HOP-92 NSCLC 31.3% | NCI-H522 lung 26.9% | A549/ATCC NSCLC 80% | 786-0 renal 89.1% | COLO 205 colon 38.7%

CCOc1cccc(/C=N/NC(=O)c2cccc(Nc3ccnc(C(F)(F)F)c3)c2)c1O
inactive: NCI-H226 lung 32.9% | NCI-H322M lung 36.5% | HOP-62 NSCLC 12.3% | HOP-92 NSCLC 51.3% | NCI-H522 lung 40.4% | A549/ATCC NSCLC 38% | COLO 205 colon 37%
active: NCI-H460 lung 7.86% | 786-0 renal 2.63%

O=C1/C(=C/c2ccc(O)c(O)c2)COc2ccc(-c3ccccc3)cc21
active: HOP-92 NSCLC 1.73% | NCI-H522 lung -67.2% | COLO 205 colon 5.4%
inactive: NCI-H226 lung 36.2% | NCI-H322M lung 54.8% | HOP-62 NSCLC 77.5% | NCI-H460 lung 13.7% | A549/ATCC NSCLC 31.8% | 786-0 renal 24.8%

Cc1ccc2c(-c3nnc(N)s3)cc(=O)oc2c1C
inactive: NCI-H226 lung 97.5% | NCI-H322M lung 98.5% | HOP-62 NSCLC 101% | NCI-H460 lung 102% | HOP-92 NSCLC 106% | NCI-H522 lung 102% | A549/ATCC NSCLC 104% | 786-0 renal 92.4% | COLO 205 colon 119%

NS(=O)(=O)c1ccc(C(=O)NN2C(=O)c3c(Br)c(Br)c(Br)c(Br)c3C2=O)cc1
inactive: NCI-H226 lung 102% | NCI-H322M lung 111% | HOP-62 NSCLC 105% | NCI-H460 lung 110% | HOP-92 NSCLC 99.4% | NCI-H522 lung 94.3% | A549/ATCC NSCLC 102% | 786-0 renal 103% | COLO 205 colon 112%

CCOC(=O)c1nn(CC(O)c2ccccc2)c(NC(=O)Nc2cccc(F)c2)c1C (stereo not given)
inactive: NCI-H226 lung 84.8% | NCI-H322M lung 98.9% | HOP-62 NSCLC 104% | NCI-H460 lung 96.3% | HOP-92 NSCLC 99.8% | NCI-H522 lung 84.7% | A549/ATCC NSCLC 87.9% | 786-0 renal 99.7% | COLO 205 colon 106%

Cc1ccc(/C=C/C(=O)Nc2ncc(Cc3ccc(F)cc3)s2)o1
inactive: NCI-H226 lung 85.8% | NCI-H322M lung 59.4% | HOP-62 NSCLC 55.1% | NCI-H460 lung 30.4% | HOP-92 NSCLC 77.8% | A549/ATCC NSCLC 49% | 786-0 renal 66.5% | COLO 205 colon 31.8%

CCN1CCN(CCNc2nccc(-c3c(-c4ccc(F)c(OC)c4)nc4sccn34)n2)S1(=O)=O
inactive: NCI-H226 lung 109% | NCI-H322M lung 83.4% | HOP-62 NSCLC 87.7% | NCI-H460 lung 56.1% | HOP-92 NSCLC 54.4% | NCI-H522 lung 63% | A549/ATCC NSCLC 73.3% | 786-0 renal 102% | COLO 205 colon 62.3%
